# IDE exosite inh = displaces the probe from the exo-site of human IDE | hit rate 6.3% among 17,000 | purified IDE, FL-6b probe fluorescence polarization; hits give low values | P14735 | AID 1259349 | z-score at 20 µM;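 active = z-score of -3 or lower, meaning strong loss of probe binding signal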;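 also: His-tagged human IDE residues 42-1019 made in E. coli with 30 nM FL-6b probe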
# Target sequence (P14735 42-1019 limits assumed): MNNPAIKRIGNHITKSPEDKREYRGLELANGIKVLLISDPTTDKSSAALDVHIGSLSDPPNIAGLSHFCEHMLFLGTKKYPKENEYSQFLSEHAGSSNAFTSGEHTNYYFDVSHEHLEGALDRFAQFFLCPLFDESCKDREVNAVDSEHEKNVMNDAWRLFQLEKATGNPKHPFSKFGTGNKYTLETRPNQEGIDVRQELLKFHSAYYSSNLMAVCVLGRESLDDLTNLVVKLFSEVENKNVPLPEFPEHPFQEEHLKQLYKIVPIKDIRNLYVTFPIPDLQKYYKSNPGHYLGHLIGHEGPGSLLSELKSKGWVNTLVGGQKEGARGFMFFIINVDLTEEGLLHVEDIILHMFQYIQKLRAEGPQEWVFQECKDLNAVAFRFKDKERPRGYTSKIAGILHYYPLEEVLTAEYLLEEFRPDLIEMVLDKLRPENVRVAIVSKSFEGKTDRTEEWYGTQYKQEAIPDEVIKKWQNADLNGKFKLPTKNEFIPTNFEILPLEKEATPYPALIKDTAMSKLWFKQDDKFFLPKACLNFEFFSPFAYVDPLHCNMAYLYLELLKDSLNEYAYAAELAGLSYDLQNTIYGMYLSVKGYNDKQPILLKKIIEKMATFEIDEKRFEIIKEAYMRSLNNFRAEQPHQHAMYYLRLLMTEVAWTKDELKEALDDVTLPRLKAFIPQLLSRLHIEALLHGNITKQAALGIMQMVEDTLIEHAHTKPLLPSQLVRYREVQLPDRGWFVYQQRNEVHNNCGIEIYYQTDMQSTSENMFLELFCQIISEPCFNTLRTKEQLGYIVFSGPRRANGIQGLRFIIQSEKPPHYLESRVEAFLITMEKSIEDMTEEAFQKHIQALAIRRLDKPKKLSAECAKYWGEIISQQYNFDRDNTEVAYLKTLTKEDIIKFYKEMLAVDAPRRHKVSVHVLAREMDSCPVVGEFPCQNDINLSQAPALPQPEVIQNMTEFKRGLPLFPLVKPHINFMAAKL
# An asterisk follows results filed as active; ! = a repeat was not active. The sample as a whole holds a higher share of hits than the screen did.
SMILES,IDE exosite inh
COc1ccccc1-c1ccc([C@H]2[C@@H](CO)N3CCCCN(Cc4ccncc4)C[C@@H]23)cc1,-4.6*
CCC(=O)N1CC(=O)N2[C@H](CO)[C@@H](c3ccc(C#Cc4cccc(F)c4)cc3)[C@@H]2C1,-1.1
CC(=O)N1[C@H](CO)[C@@H]2c3ccccc3N(S(=O)(=O)c3ccccc3C)C[C@@H]21,2.3
O=S(=O)(c1ccccc1)N1CCCCN2[C@H](CO)[C@H](c3ccc(-c4cncnc4)cc3)[C@H]2C1,2.8
COCC#Cc1ccc([C@H]2[C@@H](CO)N3CCCCN(Cc4cccnc4)C[C@@H]23)cc1,-0.34
COc1ccc(C#Cc2ccc([C@@H]3[C@@H](CO)N4CCCCN(C(=O)Nc5cccc(F)c5)C[C@H]34)cc2)cc1,0.88
O=C(CC1CC1)N1CC(=O)N2[C@H](CO)[C@H](c3ccc(-c4cccnc4)cc3)[C@@H]2C1,0.24
O=C(c1ccccn1)N1C[C@H]2[C@@H](c3ccccc31)[C@H](CO)N2C(=O)Nc1ccccc1Cl,1.7
COc1cccc(C#Cc2ccc([C@H]3[C@@H](CO)N4C(=O)CN(C(=O)Cc5cccnc5)C[C@H]34)cc2)c1,-2
COc1ccccc1NC(=O)N1CCCCN2[C@H](CO)[C@H](c3ccc(-c4cccc(C)c4)cc3)[C@@H]2C1,-0.063
CCCNC(=O)N1[C@@H](CO)[C@H](c2ccccc2)[C@@H]1CNC(=O)c1ccccc1,0.53
OC[C@H]1[C@H](c2ccc(C#Cc3ccccc3)cc2)[C@H]2CN(Cc3cncnc3)CCCCN21,-7.8*
CCCC(=O)N1CCC2(CC1)CN(Cc1ccc(Cl)cc1)[C@H](CO)c1[nH]c3cc(OC)ccc3c12,-3.6*
COC(=O)C[C@@H]1CC[C@@H]2[C@@H](COc3ccc(NC(=O)c4ccc(C(F)(F)F)cc4)cc3C(=O)N2C)O1,-1.1
Cc1ccccc1-c1ccc([C@@H]2[C@@H](CO)N3C(=O)CN(C(=O)Nc4ccccc4)C[C@H]23)cc1,-6.1*
CS(=O)(=O)N1CCCCN2[C@H](C1)[C@H](c1ccc(-c3cccc(C#N)c3)cc1)[C@@H]2CO,1.4
COc1cccc(-c2ccc([C@@H]3[C@H](CO)N4CCCCN(C(=O)c5ccc(F)cc5)C[C@@H]34)cc2)c1,0.21
NCC[C@@H]1CC[C@@H](NC(=O)NC2CCCCC2)[C@H](CO)O1,-0.65
COc1cccc(C#Cc2ccc([C@H]3[C@H](CO)N4C(=O)CN(C(C)=O)C[C@@H]34)cc2)c1,-5.4*
Cc1cccc(-c2ccc([C@H]3[C@H]4CN(S(=O)(=O)c5ccccc5C)CCCCN4[C@H]3CO)cc2)c1,4.5
N#C[C@@H]1[C@H](c2ccccc2-c2ccccc2)[C@H](CO)N1C(=O)Cc1cccnc1,5.3
Cc1ccccc1-c1ccc(C2[C@@H]3CN(C(=O)Cc4ccncc4)C[C@H]2N3)cc1 (some centres not stated),-9*!
O=C(NC1CCCCC1)N1CC(=O)N2[C@H](C1)[C@H](c1ccc(-c3cccc(F)c3)cc1)[C@@H]2CO,-6.3*
CCCNC(=O)N1CC(=O)N2[C@@H](CO)[C@H](c3ccc(C#Cc4ccc(F)cc4)cc3)[C@@H]2C1,2.1
C[C@H]1CN([C@@H](C)CO)C(=O)CCCn2nncc2CO[C@H]1CN(C)C(=O)Nc1ccc2c(c1)OCCO2,-0.69
SMILES,IDE exosite inh
CC(=O)NC[C@H]1[C@H](c2ccc(-c3ccccc3F)cc2)[C@@H](CO)N1C(=O)C1CC1,0.47
O=C(C1CC1)N1CC(=O)N2[C@H](C1)[C@@H](c1ccc(C#Cc3cccc(F)c3)cc1)[C@@H]2CO,-2.9
OC[C@H]1[C@@H](c2ccc(-c3ccccc3)cc2)[C@H]2CN(Cc3cncnc3)CCCCN21,-1.3
COc1cccc(-c2ccc3c(c2)[C@H]2[C@H](CCN2S(=O)(=O)C2=NC(C)C=N2)[C@@H](CO)N3C)c1 (some centres not stated),2.2
CN1C(=O)c2cc(NC(=O)C3CCOCC3)ccc2OC[C@H]2O[C@@H](CC(=O)NCc3ccccc3F)CC[C@H]21,0.18
Cc1cccc(-c2ccc([C@@H]3[C@H]4CN(C(=O)c5ccc6c(c5)OCO6)CCCCN4[C@H]3CO)cc2)c1,1.5
COc1ccc2c3c([nH]c2c1)[C@@H](CO)N(C(=O)Nc1ccc(F)cc1)CC31CN(C(=O)c2ccccn2)C1,-0.32
COCC(=O)N1[C@@H]2c3ccc(C4=CCCCC4)c(=O)n3C[C@@H]2[C@@H](CO)[C@@H]1C(=O)N1CCN(C)CC1,0.39
O=C(c1cccnc1)N1CC(=O)N2[C@H](CO)[C@H](c3ccc(/C=C/c4ccccc4)cc3)[C@@H]2C1,-10*
Cc1noc(C)c1S(=O)(=O)Nc1ccc2c(c1)C(=O)N([C@@H](C)CO)C[C@H](C)[C@H](CN(C)C(=O)Nc1cccc3ccccc13)OCCCC[C@H](C)O2,-1
C[C@H]1CN([C@@H](C)CO)C(=O)CCCn2cc(nn2)CO[C@H]1CN(C)Cc1ccccc1,-0.0061
CCCNC(=O)N1CC2(C1)[C@H](c1ccccc1)[C@@H](CO)N2Cc1ccc(Cl)cc1,-0.92
CN(C)C(=O)c1cccc(-c2ccc([C@@H]3[C@H](CO)N4CCCCN(C(=O)C5CCC5)C[C@@H]34)cc2)c1,3.9
COc1ccccc1NC(=O)N1CC(=O)N2[C@H](CO)[C@@H](c3ccc(-c4ccc(F)cc4)cc3)[C@H]2C1,1.1
O=C(c1cnccn1)N1CC(=O)N2[C@H](CO)[C@@H](c3ccc(-c4cccc(F)c4)cc3)[C@@H]2C1,-3.7*
N#C[C@@H]1[C@H](c2ccccc2)[C@H](CO)N1S(=O)(=O)Cc1ccccc1,2.8
C/C=C/c1ccc([C@@H]2[C@H]3CN(Cc4ccc(C)cc4)CC(=O)N3[C@H]2CO)cc1,2
O=C(c1ccccc1F)N1CC(=O)N2[C@H](CO)[C@H](c3ccc(C#Cc4ccccc4)cc3)[C@@H]2C1,-1.8
CS(=O)(=O)N1CC(=O)N2[C@H](C1)[C@H](c1ccc(C#CCC3CCCC3)cc1)[C@@H]2CO,-0.57
C[C@@H]1CCCCO[C@@H](CN(C)Cc2ccncc2)[C@@H](C)CN([C@H](C)CO)C(=O)c2cc(NC(=O)Cc3ccccc3)ccc2O1,-0.12
COc1cccc(-c2ccc(C3[C@H]4CNC[C@@H]3N4C(=O)NC3CCCCC3)cc2)c1 (some centres not stated),-3.8*!
O=C(Nc1ccccc1F)N1CC(=O)N2[C@@H](CO)[C@H](c3ccc(-c4ccc(F)cc4)cc3)[C@@H]2C1,1.4
Cc1ccccc1-c1ccc([C@@H]2[C@@H](CO)N3C(=O)CN(S(C)(=O)=O)C[C@@H]23)cc1,-13*
C[C@H]1CN([C@@H](C)CO)C(=O)c2cc(/C=C/c3ccccc3)cnc2O[C@@H]1CN(C)S(=O)(=O)c1ccccc1F,-0.071
O=C1CN(S(=O)(=O)Cc2ccccc2)C[C@H]2[C@@H](c3ccc(C#CC4CC4)cc3)[C@@H](CO)N12,3.4
SMILES,IDE exosite inh
CCCNC(=O)N1CC(=O)N2[C@H](C1)[C@H](c1ccc(-c3cccc(C)c3)cc1)[C@@H]2CO,-14*
COc1ccccc1-c1ccc([C@@H]2[C@@H](C#N)N(C(=O)c3cccnc3)[C@@H]2CO)cc1,-34*
CC(C)NC(=O)N1CCCCN2[C@H](C1)[C@@H](c1ccc(Br)cc1)[C@@H]2CO,2.7
COCC(=O)N1[C@@H](C#N)[C@@H](c2ccccc2-c2cccc(OC)c2)[C@@H]1CO,4.2
O=C(c1ccc2c(c1)OCO2)N1CC(=O)N2[C@H](CO)[C@@H](c3ccc(-c4ccccc4)cc3)[C@H]2C1,0.43
C[C@@H](O)C#Cc1ccc([C@@H]2[C@H]3CN(C(=O)c4ccncc4)CCCCN3[C@H]2CO)cc1,2.2
